Results reported in the supplement of paper PMC6555819.

Tests used:
Experiment in all cases: PBM binding z-score (relative to random genomic background probes); higher = stronger binding; sequences stand for … in GC…GCGATTGACAGCGTAGAATGAAGG
[1] = tested on: FXR:RXRa (NR concentration 270 nM, RXRa partner concentration 90 nM)
How it was run: (§1)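 For binding z-scores, the reference was random background probes on custom Agilent 4×180K protein-binding microarrays. These arrays were incubated 1 h with ligand-free nuclear receptor dimers in PBS pH 7.4, 2% milk, 0.02% Triton X-100, 1 mM DTT, 0.2 mg/mL BSA and 0.4 mg/ml salmon testes DNA. Fluorescence was scanned after antibody detection of each partner (one per run) and regression-normalized.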

[2] = tested on: LXRa:RXRa (NR concentration 270 nM, RXRa partner concentration 90 nM)
How it was run: as §1

[3] = tested on: LXRa homodimer (NR concentration 270 nM)
How it was run: as §1

[4] = tested on: LXRb:RXRa (NR concentration 270 nM, RXRa partner concentration 90 nM)
How it was run: as §1

[5] = tested on: LXRb homodimer (NR concentration 270 nM)
How it was run: as §1

[6] = tested on: PPARa:RXRa (NR concentration 270 nM, RXRa partner concentration 90 nM)
How it was run: as §1

[7] = tested on: PPARg:RXRa (NR concentration 180 nM, RXRa partner concentration 90 nM)
How it was run: as §1

[8] = tested on: PPARg:RXRa 270nM:90nM, anti-RXR (NR concentration 270 nM, RXRa partner concentration 90 nM)
How it was run: as §1

[9] = tested on: PPARg:RXRa 30nM:10nM, anti-RXR (NR concentration 30 nM, RXRa partner concentration 10 nM)
How it was run: as §1

[10] = tested on: PPARg:RXRa 90nM:30nM, anti-RXR (NR concentration 90 nM, RXRa partner concentration 30 nM)
How it was run: as §1

TCATATAGGTAATACAGGTGAAAGCCGGCATCTA
PBM binding z-score [1]: 0.854 | PBM binding z-score [2]: 1.36 | PBM binding z-score [3]: 0.571 | PBM binding z-score [4]: 1.21 | PBM binding z-score [5]: -0.105 | PBM binding z-score [6]: 1.96 | PBM binding z-score [7]: 1.68 | PBM binding z-score [8]: 2.68 | PBM binding z-score [9]: 3.73 | PBM binding z-score [10]: 3.35

CGAACCAGGTCATCCAGGACAGTGAATACATTGA
PBM binding z-score [1]: 5.37 | PBM binding z-score [2]: 3.75 | PBM binding z-score [3]: 1 | PBM binding z-score [4]: 3.05 | PBM binding z-score [5]: 0.375 | PBM binding z-score [6]: 4.67 | PBM binding z-score [7]: 4.89 | PBM binding z-score [8]: 4.6 | PBM binding z-score [9]: 1.51 | PBM binding z-score [10]: 3.59

CGTCCAAGGACAGCAGGTCAGTGAAAGCGACGTG
PBM binding z-score [1]: 0.0413 | PBM binding z-score [2]: -0.0225 | PBM binding z-score [3]: -0.497 | PBM binding z-score [4]: -0.229 | PBM binding z-score [5]: -1.12 | PBM binding z-score [6]: 0.599 | PBM binding z-score [7]: 0.186 | PBM binding z-score [8]: -0.344 | PBM binding z-score [9]: -0.721 | PBM binding z-score [10]: -0.226

CATACAGGGTCAGCTAGGGCAGAGTAGGGACGGC
PBM binding z-score [1]: 4.71 | PBM binding z-score [2]: 3.1 | PBM binding z-score [3]: -0.0929 | PBM binding z-score [4]: 2.23 | PBM binding z-score [5]: 0.47 | PBM binding z-score [6]: 4.21 | PBM binding z-score [7]: 3.23 | PBM binding z-score [8]: 3.05 | PBM binding z-score [9]: 0.549 | PBM binding z-score [10]: 1.75

TCTGCTAGGTCAACAATGGTCAGCTAATCTGCTA
PBM binding z-score [1]: 3.1 | PBM binding z-score [2]: 3.67 | PBM binding z-score [3]: -0.0289 | PBM binding z-score [4]: 2.16 | PBM binding z-score [5]: 0.366 | PBM binding z-score [6]: 3.29 | PBM binding z-score [7]: 2.13 | PBM binding z-score [8]: 3 | PBM binding z-score [9]: 2.07 | PBM binding z-score [10]: 2.54

CCGACTGGGGCAGAAAGGTTACCATCCCATCCGG
PBM binding z-score [1]: 0.0864 | PBM binding z-score [2]: 0.742 | PBM binding z-score [3]: -0.151 | PBM binding z-score [4]: 0.878 | PBM binding z-score [5]: -0.971 | PBM binding z-score [6]: 2.03 | PBM binding z-score [7]: 1.44 | PBM binding z-score [8]: 2.53 | PBM binding z-score [9]: 0.448 | PBM binding z-score [10]: 1.96

TCTCGGTGGACACGAAGGTCAGAGCTTTCCAGAG
PBM binding z-score [1]: 0.952 | PBM binding z-score [2]: 0.962 | PBM binding z-score [3]: 0.157 | PBM binding z-score [4]: 1.36 | PBM binding z-score [5]: -0.833 | PBM binding z-score [6]: 2.04 | PBM binding z-score [7]: 0.78 | PBM binding z-score [8]: 2.38 | PBM binding z-score [9]: 2.3 | PBM binding z-score [10]: 2.3

TGAATGAGGTTAAAGATCAGTGAACGTGGCGTCG
PBM binding z-score [1]: 3.15 | PBM binding z-score [2]: 2.41 | PBM binding z-score [3]: -0.442 | PBM binding z-score [4]: 1.55 | PBM binding z-score [5]: -0.0397 | PBM binding z-score [6]: 4.69 | PBM binding z-score [7]: 5.57 | PBM binding z-score [8]: 6.1 | PBM binding z-score [9]: 4.77 | PBM binding z-score [10]: 6.78

GCTACAGGGTCAGCTAGAGGCCAGAGTATGGAAA
PBM binding z-score [1]: 4.62 | PBM binding z-score [2]: 2.54 | PBM binding z-score [3]: -0.26 | PBM binding z-score [4]: 2.36 | PBM binding z-score [5]: -0.67 | PBM binding z-score [6]: 4.6 | PBM binding z-score [7]: 2.79 | PBM binding z-score [8]: 2.91 | PBM binding z-score [9]: 0.541 | PBM binding z-score [10]: 1.78

ATCTCTAGGTAATGATAGTTCAGTGAATGCAAAT
PBM binding z-score [1]: 0.391 | PBM binding z-score [2]: 3.56 | PBM binding z-score [3]: 0.99 | PBM binding z-score [4]: 0.864 | PBM binding z-score [5]: 0.755 | PBM binding z-score [6]: 0.625 | PBM binding z-score [7]: 0.774 | PBM binding z-score [8]: 0.986 | PBM binding z-score [9]: 0.371 | PBM binding z-score [10]: 0.513

ATCTCTAGCTAACCAAGTTCAGTGAATGCCGAAC
PBM binding z-score [1]: -0.0786 | PBM binding z-score [2]: 0.353 | PBM binding z-score [3]: 0.78 | PBM binding z-score [4]: 0.261 | PBM binding z-score [5]: 0.798 | PBM binding z-score [6]: -0.0272 | PBM binding z-score [7]: -0.107 | PBM binding z-score [8]: -0.251 | PBM binding z-score [9]: -0.294 | PBM binding z-score [10]: -0.0743

CCGAGTAGGTTATGGCGCATTCAGGCAACGGTGA
PBM binding z-score [1]: -0.0642 | PBM binding z-score [2]: 0.163 | PBM binding z-score [3]: -0.0103 | PBM binding z-score [4]: 0.076 | PBM binding z-score [5]: -0.283 | PBM binding z-score [6]: 0.62 | PBM binding z-score [7]: 0.319 | PBM binding z-score [8]: 0.503 | PBM binding z-score [9]: -0.377 | PBM binding z-score [10]: 0.107

CCGAGTAGGTTATGGTGCATTCAGGCAACGGTGA
PBM binding z-score [1]: 0.234 | PBM binding z-score [2]: 0.34 | PBM binding z-score [3]: 0.363 | PBM binding z-score [4]: 0.361 | PBM binding z-score [5]: 0.234 | PBM binding z-score [6]: 1.52 | PBM binding z-score [7]: 2.04 | PBM binding z-score [8]: 3.55 | PBM binding z-score [9]: 1.15 | PBM binding z-score [10]: 3.04

TAGCCTAGGTCAGATCGTGCCAGTATACGCTATA
PBM binding z-score [1]: 1.53 | PBM binding z-score [2]: 1.21 | PBM binding z-score [3]: -0.412 | PBM binding z-score [4]: 1.06 | PBM binding z-score [5]: 0.00468 | PBM binding z-score [6]: 1.91 | PBM binding z-score [7]: 0.806 | PBM binding z-score [8]: 0.67 | PBM binding z-score [9]: 0.0687 | PBM binding z-score [10]: 0.244

AGCATGAGGTTACCAAAGATCAGGGAAACGCTTG
PBM binding z-score [1]: 1.94 | PBM binding z-score [2]: 6.48 | PBM binding z-score [3]: 0.0616 | PBM binding z-score [4]: 3.13 | PBM binding z-score [5]: -0.682 | PBM binding z-score [6]: 2.77 | PBM binding z-score [7]: 1.41 | PBM binding z-score [8]: 1.4 | PBM binding z-score [9]: 0.579 | PBM binding z-score [10]: 1.07

CGAACGATGGCATGAGTTGATAGCAAATGCCGAT
PBM binding z-score [1]: -0.377 | PBM binding z-score [2]: -0.686 | PBM binding z-score [3]: -0.408 | PBM binding z-score [4]: -0.556 | PBM binding z-score [5]: -0.839 | PBM binding z-score [6]: -0.496 | PBM binding z-score [7]: 0.77 | PBM binding z-score [8]: 0.203 | PBM binding z-score [9]: 0.0969 | PBM binding z-score [10]: -0.044

CTACCAAGGTGAACAAGGTCGTTGAGTACTATTC
PBM binding z-score [1]: 1.64 | PBM binding z-score [2]: 1.36 | PBM binding z-score [3]: 0.0569 | PBM binding z-score [4]: 1.83 | PBM binding z-score [5]: -0.22 | PBM binding z-score [6]: 2.53 | PBM binding z-score [7]: 1.04 | PBM binding z-score [8]: 1.24 | PBM binding z-score [9]: 0.0413 | PBM binding z-score [10]: 0.542

CCTTACGGGTTACTGACAGGTTATAGCATTTGGA
PBM binding z-score [1]: 0.701 | PBM binding z-score [2]: 2.51 | PBM binding z-score [3]: 0.282 | PBM binding z-score [4]: 1.34 | PBM binding z-score [5]: -0.567 | PBM binding z-score [6]: 1.78 | PBM binding z-score [7]: 0.373 | PBM binding z-score [8]: 1.24 | PBM binding z-score [9]: 0.114 | PBM binding z-score [10]: 0.535

CCAGACAGGTGAAAGGTAACTCGGTCTGGTACGC
PBM binding z-score [1]: 0.495 | PBM binding z-score [2]: 0.577 | PBM binding z-score [3]: -0.368 | PBM binding z-score [4]: 0.702 | PBM binding z-score [5]: -0.561 | PBM binding z-score [6]: 3.46 | PBM binding z-score [7]: 5.96 | PBM binding z-score [8]: 5.52 | PBM binding z-score [9]: 4.56 | PBM binding z-score [10]: 6.21

GCGACTGGGGCAATGCAGGTTACCATAAGGTTGG
PBM binding z-score [1]: 0.0254 | PBM binding z-score [2]: 0.655 | PBM binding z-score [3]: -0.566 | PBM binding z-score [4]: 0.504 | PBM binding z-score [5]: -0.824 | PBM binding z-score [6]: 1.78 | PBM binding z-score [7]: 1.65 | PBM binding z-score [8]: 1.26 | PBM binding z-score [9]: -0.113 | PBM binding z-score [10]: 0.69

TCATATAGGTAATATAGGTGAAAGTCGGCATCTA
PBM binding z-score [1]: 0.703 | PBM binding z-score [2]: 1.07 | PBM binding z-score [3]: 0.157 | PBM binding z-score [4]: 0.856 | PBM binding z-score [5]: 0.102 | PBM binding z-score [6]: 2.92 | PBM binding z-score [7]: 3.31 | PBM binding z-score [8]: 3.65 | PBM binding z-score [9]: 4.1 | PBM binding z-score [10]: 3.94

GTTGCTAGGTCAACTGATGGTCAGCTAAAGCTCG
PBM binding z-score [1]: 4.29 | PBM binding z-score [2]: 3.62 | PBM binding z-score [3]: 0.729 | PBM binding z-score [4]: 2.08 | PBM binding z-score [5]: 0.507 | PBM binding z-score [6]: 3.96 | PBM binding z-score [7]: 3.38 | PBM binding z-score [8]: 3.96 | PBM binding z-score [9]: 0.825 | PBM binding z-score [10]: 2.71

CAAACTGGGTCAAGAGGTCAAAGTCCGCTTCCCG
PBM binding z-score [1]: 6.73 | PBM binding z-score [2]: 6.26 | PBM binding z-score [3]: 5.68 | PBM binding z-score [4]: 5.53 | PBM binding z-score [5]: 1.32 | PBM binding z-score [6]: 6.47 | PBM binding z-score [7]: 9.59 | PBM binding z-score [8]: 8.33 | PBM binding z-score [9]: 7.11 | PBM binding z-score [10]: 8.47

TCATATAGGTAAAGGTGAAAGCCGAACGATATGA
PBM binding z-score [1]: 0.132 | PBM binding z-score [2]: 1.05 | PBM binding z-score [3]: -0.406 | PBM binding z-score [4]: 1.09 | PBM binding z-score [5]: -0.488 | PBM binding z-score [6]: 3.13 | PBM binding z-score [7]: 3.82 | PBM binding z-score [8]: 4.43 | PBM binding z-score [9]: 4.34 | PBM binding z-score [10]: 4.51
